In ChEMBL document CHEMBL3988442, “University of Dundee, Small-Polar-MMV Screening Library” (2021):
The whole screen tested about 48,000 compounds, of which about 13,000 (27%) showed an effect of 50% or more. The list shows a part of the results.

test system: Wolbachia pipientis; experiment: Anti-Wolbachia Cell-Based Screen; assay type: functional; parameters: scale not given: in the data most compounds retested in dose-response had high values; conditions: 5 µM

SMILES	Percent Effect [%]
Cc1nc(CN2C[C@@H]3CN(c4ncc(F)cn4)C[C@@H]3C2=O)cs1.O=C(O)C(F)(F)F	-12.56
O=C(C1CC(=O)N(C2CC2)C1)N1CCN(CCn2cccc2)CC1 (configuration not stated)	-24.19
Cc1nc(-c2ccccc2)n(CC(=O)NCC(C)C)n1	-0.5584
Cc1nc(O)cc(CCNC(=O)CC[C@@H]2CCCN3CCCC[C@H]23)n1	-10.54
Cc1cnn(CC2CCCN2C(=O)c2cn(-c3ccccc3)nc2C)c1 (configuration not stated)	-0.04653
Cc1noc(C2CCN(C(=O)c3ccc(NC4CC4)nc3)CC2)n1	-4.487
Cn1cnnc1C1CCCN(C(=O)NCCOc2ccccc2)C1 (configuration not stated)	6.909
Cc1noc(C)c1CN(C)c1ncnc2ccccc12	85.55
C=C1C(C)(C)[C@H]2CC[C@]1(C(=O)N1CCC(n3cc(CO)nn3)CC1)C2	93.63
Cc1ccc(N2CCCC(NC(=O)C(C)(C)C#N)C2=O)cc1 (configuration not stated)	-7.395
O=C(O)C(F)(F)F.O=C(O)[C@]12CCCN(Cc3ccco3)C[C@H]1CN(c1ncccn1)C2	0.3269
CS(=O)(=O)NC[C@H]1OC[C@@H]2CCN(CCc3ccccc3)C[C@@H]21.O=C(O)C(F)(F)F	101.5
CC(=O)Nc1nc2c(s1)C1(CCN(C)CC1)Nc1ccccc1S2	104.1
O=C(NCCc1cc2nc(-c3ccncc3)ccn2n1)C1CC1	124.8
Cc1c(CN2CCCC2(C)C(=O)NC2CCCC2)cnn1C (configuration not stated)	156.7
O=C(c1ccc(CN2CCCC2)cc1)N1CCCC(n2cccn2)C1 (configuration not stated)	0.6704
CC(C)(C)c1coc([C@@H]2COCCN2Cc2c[nH]cn2)n1	-1.373
CC(C)(C(=O)NCCCc1nc2ccccc2[nH]1)n1cc(Cl)cn1	-7.293
O=C(CN1C(=O)CCC1=O)N1Cc2cncnc2C1	12.03
COc1cccc(CCNC(=O)CCS(=O)(=O)C2CCCC2)c1	1.804
COc1ccc(C(NC(=O)NCc2nnc3n2CCC3)C2CC2)cc1 (configuration not stated)	10.5
COc1cccc(CNCc2ccnc(N3CCOCC3)c2)c1OC	119.8
COc1ccc(S(=O)(=O)N2CCOC[C@H](Oc3cnccn3)C2)cc1	-5.156
CCC(C)N(Cc1ccncc1)C(=O)CCSC (configuration not stated)	-18.32
COc1cc(CN2CCCC[C@]3(C)NC(=O)CC[C@H]23)ccc1F	73.04
CN(Cc1cnn(C)c1)Cc1nc(CCc2ccccc2)no1	8.219

SMILES	Percent Effect [%]
CC(C)(C)NC(=O)c1cnc(C(C)(C)C)s1	6.371
Cc1nc(C)n(C2CCCN(C(=O)COCc3ccccc3)C2)n1 (configuration not stated)	-1.544
CCc1nc(CCn2ccc3nc(OC)c(C#N)cc3c2=O)no1	0.8236
Cc1cccc(N2CCCC3(C2)CN(c2nncs2)CCO3)c1 (configuration not stated)	-21.39
O=C(Nc1cccnc1)[C@H]1C[C@H]2OCC[C@H]2N(C(=O)c2ccsc2)C1.O=C(O)C(F)(F)F	-10.81
Cc1cccc(COC[C@]23COC[C@H]2CN(C(=O)c2ccsc2)C3)n1	4.122
CC(CNC(=O)C1(c2ccc(F)cc2)CC1)CN1CCCC1=O (configuration not stated)	-3.318
CC(O)CN1CCN(C(=O)c2ccc(CN(C)C)cc2)CC1 (configuration not stated)	105.8
Cc1nnc(NC(=O)NC(C)C(=O)NC2CCCC2)s1 (configuration not stated)	-0.7919
CN(C1CCN(c2ccccn2)CC1)S(=O)(=O)N1CCOCC1	4.035
COC(=O)C(NC(=O)COC1CCCCC1)c1ccccc1 (configuration not stated)	3.192
COc1cc(C#N)ccc1OC12CCCN(CC1)C2 (configuration not stated)	107.4
Cc1ccc(CN2CCCC2(C(N)=O)c2cnccn2)c(C)c1 (configuration not stated)	148.6
CCN(Cc1ccc2c(c1)OCCO2)C(=O)NCc1csc(C)n1	-4.508
CN(C)C(CNS(=O)(=O)c1cnn(C)c1)c1cccc(F)c1 (configuration not stated)	6.578
Cc1nc(NC2CCCC2)cc(C2CCN2C(=O)c2ccccc2)n1 (configuration not stated)	4.339
C[C@@H]1CN(C2CCN(c3ccccc3)CC2)CC[C@@]1(O)C1CCOCC1	103.2
CCC(C)NC(=O)c1nn(C)c(NC(=O)c2ccccc2OC)c1F (configuration not stated)	131.5
CC(C)c1nc(CN2CCCC2Cn2cccn2)no1 (configuration not stated)	118.9
CCc1cc(O)n2nc(C3CCN(C(=O)c4cccnc4)CC3)cc2n1	97.39
COc1ncccc1CN1Cc2nnn(C)c2C(COCC2CC2)C1.O=C(O)C(F)(F)F.O=C(O)C(F)(F)F (configuration not stated)	-15.9
CCCc1nnc2sc(C3CCN(C4CCN(C)CC4)CC3)nn12	110.3
CN(C)CCCN1CC2(CCN(C3CCCOC3)CC2)OC1=O (configuration not stated)	-5.756
Cc1nccc(CC2COCCN(c3cnccn3)C2)n1 (configuration not stated)	114.6
CCCNC(=O)NCc1nc(C)c(C)o1	-5.382
CN(C)c1ncnc2c1CCN(S(=O)(=O)c1ccccc1C(F)(F)F)C2	15.95

SMILES	Percent Effect [%]
CCOC(=O)C1(Cc2cccc(OC)c2)CCCN(Cc2ncc[nH]2)C1 (configuration not stated)	25.22
CNC(=O)c1nc2c(s1)CCN(C(=O)c1ccccc1)CC2	-10.92
COc1ccc(CN2C[C@H]3CN(C(=O)c4ccno4)CCN3C2=O)cc1	-1.817
O=C(Cc1ccsc1)N1CCC(n2nc(-c3ccco3)ccc2=O)CC1	-9.761
Cc1ccccc1-c1cncc(C2CCN(Cc3cnn(C)c3)CC2)n1	99.14
CCOCc1ncn2c1CN(C(=O)Nc1cccc(C)c1)CC2	-4.198
Cc1cnn(C2CCCN(C(=O)CCc3cnn(C)c3)C2)c1 (configuration not stated)	94.12
COc1ccc(CN(CCC#N)CCN2CCOCC2)cc1OC	124
CCCc1nnsc1C(=O)N1CCN(CC(C)O)CC1.Cl (configuration not stated)	3.712
O=c1ccn(Cc2nc(-c3ccccc3F)cs2)c(=O)[nH]1	-9.097
CN(CCS(=O)(=O)c1cc(Cl)ccc1Cl)CC(N)=O	6.108
COc1ccc(C(=O)N(C)Cc2cc(C)on2)c(F)c1	9.615
COC(=O)c1ccc(S(=O)(=O)NCC(C)(O)c2cccs2)cc1 (configuration not stated)	-7.069
Cc1nc(C)n(CC2CCCN(CC(=O)Nc3c(C)n[nH]c3C)C2)n1 (configuration not stated)	-12.55
COc1ccc(C(=O)NC2CC2)c(OC2CCN(CC3CC3)CC2)c1	4.837
Cc1nc(CNC(=O)NCc2ccc(OCC3CC3)nc2)cs1	-6.746
Cc1nc(CC(=O)N2CCCC2c2nc(C(C)C)no2)cs1 (configuration not stated)	-8.92
O=C(NC1CCCCC1)N1CCCC1c1nnc2n1CCNC2 (configuration not stated)	105.9
O=C(NC1CCN(c2cc(-n3ccnc3)ncn2)CC1)c1ccncc1	4.759
Cc1cnn(CC(C)NCc2csc(-c3ccco3)n2)c1 (configuration not stated)	6.093
CCc1ccc(C(=O)NCCCC2(C3OCCO3)CCOCC2)cc1	-33.3
CCc1csc(NC(=O)NCc2ccccn2)n1	-8.56
CCC(CC)C(CNC(=O)Nc1cc(C)nn1C)N1CCOCC1 (configuration not stated)	-3.913
CCn1c(C(=O)N2CCN(C(=O)NC(C)C)CC2)cc2ccccc21	-5.351
CCn1nccc1CNC(=O)NC1CCCCC1	13.66
CN(c1cccc(C#N)c1)S(=O)(=O)c1cc(C(=O)O)ccc1Cl	-8.921

SMILES	Percent Effect [%]
Cc1cnn(CC2CN(Cc3nc(C)c4ccccc4n3)CCO2)c1 (configuration not stated)	114.4
CCNC(=O)c1ccc2c(c1)nc1n2CCN(C(C)C)C1	109.5
O=C(CCC(=O)N1CCOCC1)NCc1cccnc1-n1cccn1	4.294
CC(C)NC(=O)c1cc2c(nc1N(C)C)CCN(S(=O)(=O)C1CC1)CC2	-5.433
CCC(=O)N1CCCN(c2cncc(-n3nc(C)cc3C)n2)CC1	-2.482
O=C(O)C(F)(F)F.c1nc2c(c(NC3CCC3)n1)CCNCC2	-15.15
CCc1ccc(CNCC2CCN(CCO)CC2)cc1	-51.45
O=C(CN1CCCC1c1nc(-c2ccccc2)no1)N1CCOCC1 (configuration not stated)	6.777
O=C(Cn1nc2c(cc1=O)CCCC2)N[C@@H](Cc1ccccc1)C(=O)O	3.393
O=C(C1CCCO1)N1CCCn2c(nnc2Cn2cccn2)C1 (configuration not stated)	-13.04
COc1ccc2c(c1)OCC(Cc1ccnc(N)n1)C2 (configuration not stated)	-14.38
O=C(CCNc1ncccn1)N1CCCC(n2ccnc2)C1 (configuration not stated)	-7.544
Cc1nc(C2CCCN2C(=O)CCCn2cccn2)no1 (configuration not stated)	80.92
Cc1cc(C(=O)Nc2ccn(CCCN3CCCC3)n2)c(C)o1	100.8
Cc1occc1C(=O)N1Cc2nccn2CC(CN2CCCC2)C1.O=C(O)C(F)(F)F (configuration not stated)	-14.64
CCCNCc1cn(C)nc1-c1cccnc1.Cl	13.76
COCCn1ccnc1C1CCCN(C(=O)c2ccncc2F)C1 (configuration not stated)	0
COc1ccc(Cl)cc1CNCCCn1ccnc1	10.95
CC(C)[C@@H]1CN(C(=O)CCc2ccc(F)cc2)C[C@H]1C(=O)O	-26.1
O=C(O)C(F)(F)F.O=c1cccnn1CC1CN(Cc2ccsc2)Cc2nccn2C1 (configuration not stated)	13.39
Cc1cccn2c(=O)cc(CN3CCCC3Cn3cccn3)nc12 (configuration not stated)	11.97
CC(=O)Nc1nc(C(=O)NCCOc2cccc(F)c2)cs1	5.348
Cc1ccc(CN(C)C(=O)CNC(C)(C)c2noc(C(C)(C)C)n2)o1	94
CC(C)(C)C(=O)N1CCN(C(=O)Nc2cnn(CC(F)F)c2)CC1	14.61
